Source: PubChem BioAssay
Active and inactive are the calls of the source.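 Rule for the calls, unless noted: active = inhibition of the reporter signal at or above 50%; inactive = inhibition below 50%.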

How the values were obtained:
[1] = inhibitors of TNFa-induced NFkB p65 translocation, primary screen, imaging, HUVEC, MLSMR starter and 10KST1 sets (AID 438;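 active = inhibition above 20% together with a positive visual image hit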;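 note: compound added about 3h40 before a 20 min TNFalpha stimulation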;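 for inhibition: signal is the nuclear over cytoplasmic p65 intensity ratio per well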); settings: HUVEC TNFa-induced p65 nuclear translocation; cell count: measured here: nuclei count (cytotoxicity indicator), at 2.08 µM; inhibition: at 2 µM, stronger effect = higher value, 0% TNFa-plus-vehicle, 100% no-TNFa wells
[2] = inhibitors of mutant huntingtin aggregation, primary screen, imaging, exon1htt(103Q)mCFP cells, high-content imaging (AID 483;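 active = visual image review flags a hit and inhibition of aggregation exceeds 20%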;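 note: compound exposure lasted 3 days before fixation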;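 for nuclei count: percent of the per-plate median nuclei count of sample wells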); settings: exon1htt(103Q)mCFP cell line, aggregate imaging, at 2 µM; inhibition of aggregation: stronger effect = higher value; nuclei count: measured here: cell count, toxicity
[3] = inhibitors of E-selectin induction by TNFa, primary screen, imaging, HUVEC, immunofluorescence, MLSMR starter and 10KST1 sets (AID 487;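 active = visually confirmed hit in the image check and inhibition above 20%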;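 for inhibition: signal is fraction of cell area covered by stained E-selectin grains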;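 for nuclei count: 100% = median nuclei count of all wells on the same plate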); settings: HUVEC TNFalpha-induced E-selectin immunofluorescence imaging, at 2 µM; inhibition: stronger effect = higher value; nuclei count: measured here: cell number, toxicity
[4] = target: Voltage-gated potassium channel subunit beta-2 (Rattus norvegicus) (UniProt P62483); experiment: KvBeta enzyme negative modulators, primary screen, biochemical, NADPH fluorescence (AID 622;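 active = fluorescence slope higher than the sample average by over 3 SD, cut at about -0.22 in these data, passing the limit was not always enough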;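 note: slope of raw intensity against log time taken from 70 to 1610 s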); settings: recombinant KvBeta, 4-cyanobenzaldehyde reduction, at 10 µM, stronger effect = higher value
Chain of Voltage-gated potassium channel subunit beta-2 (Rattus norvegicus) (P62483 whole entry, looked up): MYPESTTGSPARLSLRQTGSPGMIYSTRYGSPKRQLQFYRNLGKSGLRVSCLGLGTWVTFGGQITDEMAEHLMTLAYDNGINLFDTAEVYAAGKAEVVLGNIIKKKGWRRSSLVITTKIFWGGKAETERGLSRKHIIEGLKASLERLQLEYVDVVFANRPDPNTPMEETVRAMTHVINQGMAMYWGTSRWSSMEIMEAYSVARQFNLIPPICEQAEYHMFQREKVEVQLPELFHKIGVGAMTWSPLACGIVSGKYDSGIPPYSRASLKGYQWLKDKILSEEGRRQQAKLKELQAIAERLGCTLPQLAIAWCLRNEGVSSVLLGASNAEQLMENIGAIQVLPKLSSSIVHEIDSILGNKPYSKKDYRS

[5] = target: Voltage-gated potassium channel subunit beta-2 (Rattus norvegicus) (UniProt P62483); experiment: KvBeta positive modulators, primary screen, biochemical, NADPH fluorescence (AID 623;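 active = NADPH fluorescence slope more negative than the mean of all samples by about 3 SD, 99.7% confidence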;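 note: fluorescence intensity change per second fitted from 20 to 320 s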); settings: Recombinant KvBeta, NADPH fluorescence decrease slope, 10 min; at 10 µM; stronger effect = lower value
[6] = target: Alpha-2C adrenergic receptor (Homo sapiens) (UniProt P18825); experiment: modulators of alpha2C/GIRK thallium flux, primary screen, cell-based, HEK293 alpha2C/GIRK1/2 (AID 624;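 active = fluorescence slope after compound addition differing from the mean of all screened samples at 99.7% confidence, in either direction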;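 note: slope of fluorescence ratio to pre-addition baseline per second over 15 to 24 s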); settings: thallium flux BTC fluorescence, at 10 µM, actives lie on both sides
Chain of Alpha-2C adrenergic receptor (Homo sapiens) (P18825 whole entry, looked up): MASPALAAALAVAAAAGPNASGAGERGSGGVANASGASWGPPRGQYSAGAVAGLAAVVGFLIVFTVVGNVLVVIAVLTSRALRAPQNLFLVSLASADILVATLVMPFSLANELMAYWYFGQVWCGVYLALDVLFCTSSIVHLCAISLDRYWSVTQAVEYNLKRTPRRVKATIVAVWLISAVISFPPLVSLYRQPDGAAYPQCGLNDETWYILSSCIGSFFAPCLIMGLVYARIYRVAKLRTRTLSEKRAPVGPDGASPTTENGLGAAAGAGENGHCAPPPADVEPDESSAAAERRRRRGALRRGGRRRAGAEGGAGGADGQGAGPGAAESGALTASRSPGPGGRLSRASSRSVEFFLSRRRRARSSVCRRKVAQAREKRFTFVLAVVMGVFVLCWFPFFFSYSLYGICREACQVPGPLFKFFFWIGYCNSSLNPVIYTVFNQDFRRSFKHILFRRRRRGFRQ

[7] = inhibitors of Sendai virus-induced IRF3 signaling, primary screen, TLR/RLR signaling modifier project, cell-based, Sendai virus stimulus, luciferase, 10K MLSCN set (AID 602276;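 active = inhibition at or above 50% at 10 µM; inactive = inhibition below 50%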;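 note: firefly luciferase from ISG56 promoter only with Renilla not read in this screen; 0% = Sendai virus plus DMSO and 100% = medium plus DMSO without virus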); settings: HEK293 RL24 IRF3 luciferase reporter, at 10 µM, stronger effect = higher value
[8] = inhibitors of poly I:C-induced TLR3 signaling, primary screen, cell-based, poly I:C stimulus, luciferase, 10K MLSCN set (AID 602277); settings: HEK293-TLR3 RL24 IRF3 luciferase reporter, at 10 µM, stronger effect = higher value

| SMILES | cell count [1] | inhibition [1] | inhibition of aggregation [2] | nuclei count [2] [%] | inhibition [3] | nuclei count [3] [%] | fluorescence slope [4] | NADPH fluorescence slope [5] | slope [6] | inhibition [7] | inhibition [8] |
| --- | --- | --- | --- | --- | --- | --- | --- | --- | --- | --- | --- |
| CCOC(=O)C1CCCN(Cc2nc(N)nc(Nc3ccc(C)cc3)n2)C1 (centres undefined) | 580 | 1% (inactive) | -0.6% (inactive) | 90.1 | -41.3% (inactive) | 130 | -0.438 (inactive) | -0.000102 (inactive) | 0.00446 (inactive) | 22.6% (inactive) | 17.2% (inactive) |
| O=C(COC(=O)c1ccccc1Oc1ccccc1)NC1CCS(=O)(=O)C1 (centres undefined) | 33 | 74.9% (active) | 0% (inactive) | 95.2 | -124% (inactive) | 116 | -0.521 (inactive) | -1.6e-05 (inactive) | 0.00666 (inactive) | 8.04% (inactive) | -20% (inactive) |
| CCCNC(=O)c1ccccc1C(=O)NCCC | 386 | -1.6% (inactive) | 23.1% (inactive) | 94.4 | -3.9% (inactive) | 115 | -0.53 (inactive) | 0.000133 (inactive) | 0.00613 (inactive) | 15.6% (inactive) | 18% (inactive) |
| Cc1cc(N2CCOCC2)nc2ccc(NC(=O)C3CCC(C)CC3)cc12 (centres undefined) | 434 | -2.7% (inactive) | -22.1% (inactive) | 127 | -132% (inactive) | 123 | -0.549 (inactive) | 1.5e-05 (inactive) | 0.00409 (inactive) | -9.82% (inactive) | -31.3% (inactive) |
| CCOc1ccc(OCC)c(NC(=O)C2CCN(c3ncccn3)CC2)c1 | 588 | -14.2% (inactive) | 10.9% (inactive) | 103 | -43.7% (inactive) | 113 | -0.421 (inactive) | -5.1e-05 (inactive) | 0.0054 (inactive) | 8.17% (inactive) | 11.1% (inactive) |
| COc1ccc(C(=O)Nc2cccc(-c3nc4ncccc4o3)c2C)cc1OC | 729 | -44.9% (inactive) | -4.4% (inactive) | 96.1 | -22.4% (inactive) | 109 | -0.562 (inactive) | 1.4e-05 (inactive) | 0.00564 (inactive) | -16.3% (inactive) | -34.5% (inactive) |
| Cc1cccc(-n2ncc3c(N(CCO)CCO)ncnc32)c1 | 635 | 1.4% (inactive) | -5% (inactive) | 53.9 | -35.6% (inactive) | 125 | -0.513 (inactive) | -1.8e-05 (inactive) | 0.00728 (inactive) | -28.4% (inactive) | -84.3% (inactive) |
| c1ccc(Cn2ncc3c2ncn2c(-c4ccncc4)nnc32)cc1 | 430 | -10.4% (inactive) | -7.2% (inactive) | 117 | -36% (inactive) | 98.3 | -0.517 (inactive) | -1.5e-05 (inactive) | 0.00557 (inactive) | -13.1% (inactive) | -7.97% (inactive) |
| COc1cc2c(cc1OC)-c1nnc(C)n1C1(CCCC1)C2 | 849 | 2.9% (inactive) | -14.8% (inactive) | 132 | -70.9% (inactive) | 120 | -0.606 (inactive) | 3.2e-05 (inactive) | 0.00696 (inactive) | 10.3% (inactive) | 1.68% (inactive) |
| CCOc1ccccc1C(=O)NCc1ccc2c(c1)OCO2 | 414 | 1.1% (inactive) | -12.2% (inactive) | 98.8 | -18.7% (inactive) | 94.7 | -0.388 (inactive) | -3.6e-05 (inactive) | 0.00485 (inactive) | 10.4% (inactive) | -6.17% (inactive) |
| CCOc1cc(C(=O)N(C)c2ccccc2)cc(OCC)c1OCC | 314 | 5.5% (inactive) | 17.8% (inactive) | 97.5 | 5.8% (inactive) | 86.2 | -0.368 (inactive) | -3.2e-05 (inactive) | 0.00526 (inactive) | 18.6% (inactive) | 32.8% (inactive) |
| CCN(CC(=O)Nc1c(C(=O)OC)[nH]c2ccccc12)c1ccc2c(c1)OCO2 | 309 | -2.1% (inactive) | -25.6% (inactive) | 70.8 | -53.3% (inactive) | 103 | -0.376 (inactive) | -6.7e-05 (inactive) | 0.00578 (inactive) | 20.2% (inactive) | 8.63% (inactive) |
| CCOc1ccc(-c2nnc3sc(-c4c(OC)cccc4OC)nn23)cc1 | 434 | 2.8% (inactive) | 0.4% (inactive) | 102 | -65.6% (inactive) | 111 | -0.609 (inactive) | -3.7e-05 (inactive) | 0.00506 (inactive) | 10.1% (inactive) | 3.17% (inactive) |
| COc1cccc(NC(=O)N[C@@H](Cc2ccccc2)C(=O)O)c1 | 565 | -9.8% (inactive) | -6.9% (inactive) | 103 | -37% (inactive) | 100 | -0.591 (inactive) | -3.6e-05 (inactive) | 0.00635 (inactive) | 6.12% (inactive) | 15.1% (inactive) |
| CCC(CC)C(=O)Nc1cccc(C(=O)NCc2ccco2)c1 | 295 | 2.3% (inactive) | -17.4% (inactive) | 107 | -100% (inactive) | 138 | -0.428 (inactive) | -1.2e-05 (inactive) | 0.00559 (inactive) | -5.68% (inactive) | -18.7% (inactive) |
| Cc1c(Cl)cccc1N1C(=O)c2ccccc2C1=O | 275 | 7.5% (inactive) | -0.9% (inactive) | 90.5 | 16.9% (inactive) | 93.5 | -0.502 (inactive) | -3.6e-05 (inactive) | 0.00611 (inactive) | -1.09% (inactive) | 15.5% (inactive) |
| CCOC(=O)c1ccc2ncc(C(=O)OCC)c(NCCN(C)C)c2c1 | 770 | -3.3% (inactive) | -5.5% (inactive) | 94 | -63.4% (inactive) | 113 | -0.545 (inactive) | -3.1e-05 (inactive) | 0.00656 (inactive) | 10% (inactive) | 44% (inactive) |
| COc1ccc(-n2ccnc2SCC(=O)NCc2ccc3c(c2)OCO3)cc1 | 495 | 0.2% (inactive) | -17.1% (inactive) | 110 | -80% (inactive) | 123 | -0.596 (inactive) | -2.8e-06 (inactive) | 0.006 (inactive) | 11.9% (inactive) | 32.1% (inactive) |
| Cn1c(=O)cc(NCCc2ccccc2)[nH]c1=O | 304 | 3.4% (inactive) | -8% (inactive) | 116 | -199% (inactive) | 156 | -0.43 (inactive) | -0.0001 (inactive) | 0.00647 (inactive) | 7.54% (inactive) | 27.3% (inactive) |
